Source: PubChem BioAssay AID818 (SRMLSC, 2007)
The whole screen tested about 140,000 compounds, of which about 2,100 (1.5%) were called active.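 Rule for the calls: active = viability at or under a set limit, the compound median less 4 SD (cut at about 6% in these data); inactive = the rest.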 The full list was thinned out, with actives kept by preference.

assay: primary screen for growth suppressors in beta-catenin knockout HCT116 cells (colon tumor, human) (AID 818); conditions: CellTiter-Glo, 60 h, at 10 µM, active compounds read low;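 note: 0% = Hyamine 1622 control at 20 µM and 100% = untreated cell control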

SMILES	viability
Cc1nn(Cc2ccccc2Cl)c(Cl)c1C(=O)OC(C(=O)NC(N)=O)C(C)C (stereo not given)	83% (inactive)
C[N+]1(C)CCOC(O)(c2ccc(-c3ccc(C4(O)C[N+](C)(C)CCO4)cc3)cc2)C1 (stereo not given)	79.5% (inactive)
CN(C)c1ccc(/C=C2\CC3C4CC=C5CC(O)CCC5(C)C4CCC3(C)C2=O)cc1 (stereo not given)	2.09% (active)
Cc1cccc(OP(=O)(Oc2cccc(C)c2)OC(c2ccccc2)C(F)(F)F)c1 (stereo not given)	66.6% (inactive)
Cc1ccc2c(c1)=C/C(=C\c1c(O)[nH]c(=O)[nH]c1=O)C(=O)N=2	82.4% (inactive)
